Compounds without any hit were thinned out: in the full panel of roughly 79,000, 15% have a hit. A number with no mark means an inactive call. Activity calls are given as the source filed them. Cut-off read from the data, not from the text of the source: active = growth inhibition above about 70%; inactive = the rest.

The nature of assay [1]: NCI Yeast Anticancer Drug Screen. Data for the rad50 strain (AID 155).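 Note: 0% = growth of vehicle-only cultures of the same strain.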 The note with it: S. cerevisiae rad50 strain growth inhibition; at 50.0 µM; hits give high values. The method, boiled down:
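A DNA repair-deficient yeast mutant serves as the test organism; compound-induced growth inhibition is calculated against vehicle-treated cells.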

Assay [2] can be described thus: NCI Yeast Anticancer Drug Screen. Data for the mec2-1 strain (AID 157). The note with it: S. cerevisiae mec2-1 strain, at 50.0 µM, hits give high values. The procedure, abridged: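 Cells of the genetically defined mec2-1 yeast strain are incubated with test compound. Inhibition of growth is calculated against vehicle-treated controls.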
Assay [3] in a line: NCI Yeast Anticancer Drug Screen. Data for the sgs1 mgt1 strain (AID 161).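 Note: 0% = growth of cultures given vehicle only.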 Particulars: S. cerevisiae sgs1 mgt1 strain, at 50.0 µM, hits give high values. The procedure, abridged:
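Mutant yeast exposed to compound; growth scored against vehicle-only wells.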

Assay [4] can be described thus: NCI Yeast Anticancer Drug Screen. Data for the cln2 rad14 strain (AID 165).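 Note: 0% = growth equal to vehicle treated cultures.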 Particulars: S. cerevisiae cln2 rad14 strain, at 50.0 µM, hits give high values. The method, boiled down: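 The screen exposed genetically defined yeast (cln2 rad14) to test compounds and scored growth inhibition relative to vehicle-treated controls.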
The nature of assay [5]: NCI Yeast Anticancer Drug Screen. Data for the bub3 strain (AID 167). Particulars: S. cerevisiae bub3 mutant strain, at 50.0 µM, hits give high values. The procedure, abridged:
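Inhibition values come from growth of compound-treated mutant yeast normalised to vehicle-treated controls.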

Assay [6] can be described thus: NCI Yeast Anticancer Drug Screen. Data for the mlh1 rad18 strain (AID 175). The note with it: S. cerevisiae mlh1 rad18 strain growth inhibition; at 50.0 µM; hits give high values. The procedure, abridged: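 Compound-treated yeast growth, normalised to vehicle controls. Strain bears defined DNA repair mutations.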

As for `Nc1nc(N)nc(CCCCc2nc(N)nc(N)n2)n1`, the growth inhibition in assay [1] was -28.1%; in assay [2], -16%; in assay [3], -14.3%; in assay [4], -15.7%; in assay [5] it was -59.5%; in assay [6] it was -21.5%.
Take `COC(=O)c1cc(-c2ccncc2)[nH]c(=O)c1C#N`: the growth inhibition was -5.05% in assay [1]; -32.1% in assay [2]; -33.9% in assay [3]; -18.1% in assay [4]; -15.2% in assay [5]; -19.9% in assay [6].
Take `CCCCOCN1COCN(COCCCC)C1=O`: the growth inhibition in assay [1] is -2.3%; in assay [2] it was -17.4%; in assay [3], -0.45%; in assay [4], 6.95%; in assay [5] it was 18.1%; in assay [6] it was 6.2%.
As to `CC1=C(C(=O)Nc2ccccc2C)C(c2ccccc2)C(C(=O)Nc2ccccc2C)=C(C)N1`, the growth inhibition is 10.7% in assay [1]; 15.2% in assay [2]; 9.25% in assay [3]; 6.3% in assay [4]; 16.3% in assay [5]; 7.1% in assay [6].
Turning to `NNC(=O)c1ccco1`, the growth inhibition in assay [1] was 27.2%; in assay [2], -3.85%; in assay [3] it was -14.3%; in assay [4], 20.8%; in assay [5], -2.1%; in assay [6], 15.8%.
As to `COc1ccc(Nc2cnc3cc(N)ccc3n2)cc1OC`, the growth inhibition in assay [1] is -15.3%; in assay [2], -21.6%; in assay [3] it was -38.5%; in assay [4] it was -8.35%; in assay [5], -30.3%; in assay [6], 1.7%.
Regarding `CCCCC(=O)N/N=C\c1cc(Cl)ccc1[N+](=O)[O-]`, the growth inhibition in assay [1] was 17.6%; in assay [2] it was 1.6%; in assay [3], -6.65%; in assay [4] it was 33.2%; in assay [5] it was 7.7%; in assay [6] it was 1.05%.
As for `S=C(NCCCN1Cc2ccccc2C1)Nc1ccccc1`, the growth inhibition in assay [1] was 15.4%; in assay [2], -4.1%; in assay [3], 3.15%; in assay [4], -16.1%; in assay [5] it was 4.85%; in assay [6] it was -10.6%.
For the molecule `O=C(NC(C(=O)O)c1ccccc1)c1ccc([N+](=O)[O-])cc1` (stereo unspecified), the growth inhibition was 8.2% in assay [1]; 10.1% in assay [2]; 13.4% in assay [3]; -0.6% in assay [4]; 31.6% in assay [5]; 11.6% in assay [6].
For the molecule `CCCC(=O)Oc1ccc(C(=O)OC)cc1`, the growth inhibition in assay [1] was 8.4%; in assay [2], -10.8%; in assay [3], -11.9%; in assay [4] it was -24.8%; in assay [5] it was -16.4%; in assay [6], 13.3%.
In the case of `CC12CCC(CC1)C2(C)C`, the growth inhibition is 5.6% in assay [1]; 0.3% in assay [2]; 0.15% in assay [3]; -4.8% in assay [4]; 4.75% in assay [5]; -1.6% in assay [6].
Take `c1ccc(Cn2nnnc2Nc2ccccc2)cc1`: the growth inhibition in assay [1] is -19.2%; in assay [2] it was -10.7%; in assay [3], -3.65%; in assay [4], 19.8%; in assay [5], 26.4%; in assay [6], 10.4%.
As for `CNc1nc(SCc2ccccc2)c2ncn(C3OC(CO)C(O)C3O)c2n1` (stereo unspecified), the growth inhibition in assay [1] is 11.3%; in assay [2] it was 4.8%; in assay [3], 16.9%; in assay [4], 19.9%; in assay [5] it was 4.95%; in assay [6], 17.9%.
In the case of `OC1(c2ccccc2)CCN(C/C=C/c2ccccc2Cl)CC1`, the growth inhibition was 66.1% in assay [1]; 53.9% in assay [2]; 70.1% (active) in assay [3]; 77.1% (active) in assay [4]; 57.6% in assay [5]; 85.8% (active) in assay [6].
On to `COc1cc(NC(C)CNC(C)C)c2ncccc2c1` (stereo unspecified), for which the growth inhibition was -15.7% in assay [1]; -4.85% in assay [2]; -2.1% in assay [3]; -34% in assay [4]; 7% in assay [5]; 2.1% in assay [6].
On to `O=C(O)CCSc1ccccc1[N+](=O)[O-]`, for which the growth inhibition in assay [1] was 31.6%; in assay [2], -8.6%; in assay [3] it was 23.4%; in assay [4], -10.3%; in assay [5], -0.9%; in assay [6], 19.9%.
Take `O=C(COc1ccc(Cl)cc1)N1N=C(c2ccc(Cl)cc2)CC1(O)c1ccccc1` (stereo unspecified): the growth inhibition was -15.8% in assay [1]; -29.8% in assay [2]; -8.9% in assay [3]; 0.85% in assay [4]; -18.2% in assay [5]; -10.6% in assay [6].
In the case of `Cc1cc2c(cc1C)NC1=C(N2)OC(c2cccc(O)c2)C1=O` (stereo unspecified), the growth inhibition in assay [1] was 1.9%; in assay [2], -16.9%; in assay [3] it was 1.55%; in assay [4] it was 4.4%; in assay [5] it was -31.4%; in assay [6], 11.8%.
Turning to `CCOC(=O)/C=C/C(=O)[O-].CCOC(=O)/C=C/C(=O)[O-].NC1CCCCC1N.[Pt+4]`, the growth inhibition is 19.2% in assay [1]; 25.9% in assay [2]; 19.4% in assay [3]; -2.1% in assay [4]; 20.1% in assay [5]; 10.2% in assay [6].
With `C/C=C1\CN2CCc3c([nH]c4ccccc34)C2CC1CC(=O)N(C)C` (stereo unspecified), the growth inhibition was 0.9% in assay [1]; -7.75% in assay [2]; -20.6% in assay [3]; -1% in assay [4]; 1.6% in assay [5]; -5.95% in assay [6].
On to `O=C(Nc1ccccc1Cl)Oc1ccc(Cl)cc1Cc1ccccc1`, for which the growth inhibition in assay [1], in assay [2], in assay [3], in assay [4], in assay [5] and in assay [6] was 99.7% (active) each time.
